# Source: PubChem BioAssay (NCI)
# About 83,000 compounds went through this panel and 20% of them were active in at least one assay; those are over-represented in the sample as a whole.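 A percent growth of 40 corresponds to 60% growth inhibition; 0 means no net growth; -100 means all cells died. Active threshold: below 10.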 The source made the active and inactive calls.
# Test system: HL-60(TB) leukemia
# Experiment: NCI-60 one-dose screen, 48 h (100 = growth as untreated, 0 = no growth, -100 = all killed)
# Details: 10 µM unless noted
row,SMILES,growth
1,Cl,107% (inactive)
2,Oc1ccc(-c2nc3ccc4[nH]ncc4c3c3c2CCCC3)c2cccnc12,-8.83% (active)
3,Nc1nc2ccccc2c2c(=O)c3cccc(Cl)c3sc12,93.7% (inactive)
4,CN(C)C[C@@H]1CCn2cc(c3ccccc32)C2=C(C(=O)NC2=O)c2cn(c3ccccc23)CCO1,-23.5% (active)
5,FC(F)(F)c1cc(N2CCCCC2)nc(NCCCNc2ccnc3cc(Cl)ccc23)n1,42.1% (inactive)
6,CC/C=C\C[C@H](O)C/C=C1/C(=O)C=C[C@@H]1C/C=C\CCCC(=O)OC,-12.3% (active)
7,CCC(C)(O)Cc1ccc(Cl)cc1 (stereo not given),96% (inactive)
8,COc1cccc(/C=C/C(=O)c2cc3c(N)c(C(=O)Nc4cccc(Cl)c4C)sc3nc2C)c1,0.771% (active)
9,Oc1c(CN2CCCC2)cc(CSCc2ccccc2)c2cccnc12,-23.7% (active)
10,Cc1cccc(/C=C2\CN(C(=O)OC(C)(C)C)C/C(=C\c3cccc(C)c3)C2=O)c1,90.2% (inactive)
11,CC(=O)CC(C)(C)c1ccc(Cl)cc1,69.9% (inactive)
12,Nc1ccc2ccccc2c1-c1c(N)ccc2ccccc12,2.94% (active)
13,COc1cc(-c2cc(-c3ccc(Nc4nc(Nc5ccc(Cl)cc5)nc(Nc5ccc(Cl)cc5)n4)cc3)no2)cc(OC)c1OC,-68.2% (active)
14,CN(Cc1ccccc1)c1nc(Cl)c(C2CC(c3ccc(F)cc3)=NN2C=O)s1 (stereo not given),102% (inactive)
15,CC(C)(C)OC(=O)N1C=C/C(=C\Cn2cc(-c3ccccc3)nn2)CC1,75.7% (inactive)
16,COc1cc2nc(Cc3ccc(C)cc3)[nH]c(=O)c2cc1OC,98.7% (inactive)
17,COc1ccc(/C=C\C(=O)/C=C/c2ccc(OC)cc2)cc1,50.2% (inactive)
18,CCC(C)[C@@H]1NC(=O)[C@@H]2CCCN2C(=O)[C@H](Cc2ccccc2)NC(=O)[C@@H]2CCCN2C(=O)[C@H](Cc2ccccc2)NC(=O)[C@@H]2CCCN2C(=O)[C@H](Cc2ccccc2)NC1=O (stereo not given in full),95.6% (inactive)
19,CCOC(=O)c1cc2cccc(OC)c2oc1=O,117% (inactive)
20,CC(=O)OCC(=O)C1CCC=CC1OC(C)=O (stereo not given),99.3% (inactive)

row,SMILES,growth
1,C[C@H](NC(=O)c1snnc1C1CC1)c1c(F)cccc1Cl,146% (inactive)
2,COc1cccc(/C(C)=N/NC(=O)CSc2nc3ccccc3c(=O)n2CCc2ccc(S(N)(=O)=O)cc2)c1,58.5% (inactive)
3,O=C(CCCCCCCCC(=O)N/N=C\c1cc(Cl)ccc1O)N/N=C\c1cc(Cl)ccc1O,9.81% (active)
4,COc1cccc(N=CNc2cccc(OC)c2)c1,96.7% (inactive)
5,CSc1ccc(N=C=C(c2ccccc2)c2ccccc2)cc1,79.8% (inactive)
6,Clc1ccc(-c2nc(NCCc3ccccc3)nc3c(NCCc4ccccc4)cnn23)cc1,88.8% (inactive)
7,CC(O)CN(CCO)CCN(CCO)CC(C)O (stereo not given),102% (inactive)
8,COc1ccc2nc(NC(=O)c3cccnc3Nc3cc(OC)c(OC)c(OC)c3)sc2c1,51.8% (inactive)
9,Cc1ccccc1SSc1ccccc1C,99.6% (inactive)
10,O=C(O)/C=C/c1cn(-c2ccccc2)nc1-c1ccc(F)cc1,103% (inactive)
11,CCCCN(CCCC)C(=O)CC,97.3% (inactive)
12,CC1=C(N2CCOCC2)C(N2CCOCC2)=C(C)C(=O)C1=O,97.3% (inactive)
13,CCOC(=O)C(=Cc1ccc(-c2ccccc2)cc1)C(=O)OCC,-10.6% (active)
14,O=C1/C(=C/c2ccc(F)c(F)c2)CN(C(=O)C(Cl)Cl)C/C1=C\c1ccc(F)c(F)c1,-47.1% (active)
15,COc1ccc(/C=C2\CCCC3C2=Nc2ccccc2NC3c2ccc(OC)cc2)cc1 (stereo not given),78.2% (inactive)
16,COc1nc2c(c(=O)n1C)CN(Cc1ccccc1)C=N2,92.9% (inactive)
17,CSCCC(NC(=O)c1ccccc1)C(=O)N/N=C1\S/C(=C/c2ccc(Cl)cc2)C(=O)N1C (stereo not given),51.6% (inactive)
18,CC1(C)N=C(N)N=C(N)N1c1ccc(Cl)c(Cl)c1,35.7% (inactive)
19,COc1cc(NC(=O)COc2cc(C)nc3ccc(OC)cc23)cc(OC)c1,80.3% (inactive)
20,Cc1ccc(C(=O)c2oc3ccc4c(C)cc(=O)oc4c3c2C)cc1,7.9% (active)
